Experiment [1] in a line: AP1 Signaling Pathway (AID 357; active = well fitted curve in either direction with a large enough effect, not every such curve was filed as active; also: % is scaled to controls: 0 for no effect and ±100 for the full control effect). The note with it: ME-180 AP-1-bla reporter, EGF-induced, beta-lactamase ratio, 5 h; at 7.69 µM (top of the series) unless noted. An outline of the steps: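 First, ME-180 AP-1-bla cells were cultured overnight at 37 °C in low-serum Opti-MEM. Next, titrated compounds with EC50 EGF were incubated 5 hours. Finally, CCF4 was added for 2.5 hours and the 460/530 nm ratio recorded.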

The target in experiment [2] is Cytochrome P450 1A2 (Homo sapiens) (UniProt P05177). Nature of the experiment: p450-cyp1a2 (AID 410; calls by dose curve; also: potency is read from the fitted curve at half-maximal effect;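 as to activity change, negative = inhibition: -100% = full effect of reference inhibitor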). An outline of the steps: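 O-Demethylation of luciferin 6' methyl ether by human CYP1A2 is monitored as luciferase luminescence. Substrate sits at Km (100uM); enzyme is 20nM. Values are scaled to 57 uM furafylline as maximal inhibition.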
Chain of Cytochrome P450 1A2 (Homo sapiens) (P05177 whole entry, looked up): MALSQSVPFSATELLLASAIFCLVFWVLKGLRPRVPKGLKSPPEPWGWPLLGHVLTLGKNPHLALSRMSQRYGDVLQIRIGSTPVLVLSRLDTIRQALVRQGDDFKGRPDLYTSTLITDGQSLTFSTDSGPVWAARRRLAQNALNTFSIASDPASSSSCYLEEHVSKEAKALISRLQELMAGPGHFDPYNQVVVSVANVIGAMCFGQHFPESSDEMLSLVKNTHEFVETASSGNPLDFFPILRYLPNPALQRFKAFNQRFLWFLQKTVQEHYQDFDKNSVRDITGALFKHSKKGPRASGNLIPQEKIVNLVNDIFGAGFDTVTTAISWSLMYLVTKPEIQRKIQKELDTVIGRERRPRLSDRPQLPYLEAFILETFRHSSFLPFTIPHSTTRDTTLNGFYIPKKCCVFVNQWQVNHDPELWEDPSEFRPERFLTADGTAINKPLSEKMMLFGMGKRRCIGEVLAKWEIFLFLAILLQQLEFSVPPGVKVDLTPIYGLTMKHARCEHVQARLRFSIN
A short description of experiment [3]: NFAT Signaling Pathway (AID 444; active = well fitted curve in either direction with a large enough effect, not every such curve was filed as active;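 also: carbachol stimulus at about its EC50 of 1 µM final; % is scaled to controls: 0 for no effect and ±100 for the full control effect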). Conditions: Jurkat NFAT-bla M1, carbachol, beta-lactamase ratio, 5 h; at 7.69 µM (top of the series) unless noted. A digest of the protocol: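 Jurkat cells carrying an NFAT-driven β-lactamase reporter and co-transfected muscarinic M1 receptor were treated with compound plus carbachol (1 uM final, an EC50 level) for 5 h at 37 °C. CCF4 loading followed for 1 h at RT; 460/530 nm ratio gave %activity.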

Experiment [4] can be described thus: Stat Signaling Pathway (AID 446; active = well fitted curve in either direction with a large enough effect, not every such curve was filed as active;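 also: ME-180 cervical cancer cells given 40 pM IL-6 alongside compound; SIE-controlled beta-lactamase reporter measured as 460/530 nm FRET emission ratio; % is scaled to controls: 0 for no effect and ±100 for the full control effect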). Conditions: ME-180 (cervical carcinoma) SIE beta-lactamase reporter, IL-6 stimulated, 5 h; at 7.69 µM (top of the series) unless noted. An outline of the steps: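 FRET read-out (405 nm excitation, 460/530 nm emission) of a beta-lactamase reporter under a STAT-inducible element in ME-180 cervical carcinoma cells. Cells with compound receive 40 pM IL-6 for 5 h. Values are normalised to AC90 stimulation and AC90 JAK-inhibitor controls.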

The target in experiment [5] is Glucocorticoid receptor (Homo sapiens) (UniProt P04150). Nature of the experiment: GR-GFP Redistribution (AID 450;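 active = compounds whose dose series gives a full or clear partial fitted curve of increased nuclear translocation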; also: potency is read from the fitted curve at half-maximal effect). Conditions: U2OS GR-GFP nuclear translocation, laser cytometry, 2 h.
Chain of Glucocorticoid receptor (Homo sapiens) (P04150 whole entry, looked up): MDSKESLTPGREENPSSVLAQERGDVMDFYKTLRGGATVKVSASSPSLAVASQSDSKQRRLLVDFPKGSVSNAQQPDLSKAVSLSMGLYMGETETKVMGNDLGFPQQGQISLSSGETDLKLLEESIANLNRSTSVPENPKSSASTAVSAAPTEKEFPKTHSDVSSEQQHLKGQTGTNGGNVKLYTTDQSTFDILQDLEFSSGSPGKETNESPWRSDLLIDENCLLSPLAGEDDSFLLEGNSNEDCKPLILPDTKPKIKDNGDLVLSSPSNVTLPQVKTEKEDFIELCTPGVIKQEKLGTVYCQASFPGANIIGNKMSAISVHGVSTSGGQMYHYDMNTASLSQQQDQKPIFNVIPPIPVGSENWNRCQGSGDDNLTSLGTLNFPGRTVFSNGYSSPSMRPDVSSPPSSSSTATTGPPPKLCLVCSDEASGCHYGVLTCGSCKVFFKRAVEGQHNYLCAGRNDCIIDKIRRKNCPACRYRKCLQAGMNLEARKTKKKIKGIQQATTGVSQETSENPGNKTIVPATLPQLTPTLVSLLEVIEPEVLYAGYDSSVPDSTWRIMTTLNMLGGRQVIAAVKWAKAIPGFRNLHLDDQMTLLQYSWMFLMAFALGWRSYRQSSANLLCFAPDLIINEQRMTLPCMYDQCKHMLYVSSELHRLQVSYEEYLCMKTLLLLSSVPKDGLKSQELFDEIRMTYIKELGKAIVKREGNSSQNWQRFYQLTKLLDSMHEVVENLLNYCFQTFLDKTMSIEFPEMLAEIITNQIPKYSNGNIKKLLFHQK
For experiment [6] the target is unchanged. The experiment is described as follows: GR-EFC Redistribution (AID 451; calls by dose curve; also: potency is read from the fitted curve at half-maximal effect). The note with it: CHO-K1 GR-EFC translocation, beta-gal luminescence, 2 h. A digest of the protocol:
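CHO-K1 cells stably expressing nuclear-localized β-gal enzyme acceptor and GR fused C-terminally to the enzyme donor fragment; ligand-driven nuclear translocation restores β-gal by complementation. Compounds titrated up to 46 uM final, 2 h at 37 °C; luminescence read.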

Experiment [7] concerns the target Mitogen-activated protein kinase 10 (Mus musculus) (UniProt Q61831). The experiment is described as follows: JNK3 AlphaScreen Assay (AID 530; active = well fitted curve in either direction with a large enough effect, not every such curve was filed as active;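 also: kinase came from lysate of stimulated human HepG2 cells; signal reports phosphorylation of biotinylated GST-cJun 1-79 at Ser73 with 10 µM ATP; % is scaled to controls: 0 for no effect and ±100 for the full control effect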). An outline of the steps:
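Phosphorylation of biotinylated GST-cJun(1-79) at Ser73 is measured by AlphaScreen proximity luminescence. Enzyme is JNK3 in HepG2 lysates activated with interleukin-1beta and tumor necrosis factor alpha; ATP is 10 uM final.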

For experiment [8], the target named is 3',5'-cyclic-AMP phosphodiesterase 4B (Homo sapiens) (UniProt Q07343). Nature of the experiment: qHTS Assay for Inhibitors of PDE-IV (AID 607; active = well fitted activation curve with a large enough effect in the main read-out, with a control signal flat, not every such curve was filed as active; also: % of control where 0% means no effect). A digest of the protocol:
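Cell-based read-out of cAMP via a modified cyclic nucleotide-gated channel and membrane potential dye (535/590 nm) in HEK293 cells expressing PDE4 endogenously. Compounds tested up to 22.9 uM final; 100 uM RO 20-1724 reference.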

Experiment [9] is described as follows: qHTS Assay for Lipid Storage Modulators (AID 1519; calls by dose curve). The note with it: Drosophila S3 cells, BODIPY lipid droplet/cell ratio, laser cytometry, cells loaded with oleic acid; for activity change, negative = inhibition: at 25.7 µM (top of the series). A digest of the protocol:
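Cells seeded at 5,000 per well were treated with compounds over a concentration series and loaded with oleic acid (400 uM, as added). Lipid droplet fluorescence (488 nm excitation, 500-530 nm channel) was read by laser-scanning cytometry and normalized to 20 uM Triacsin C.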
In general terms: Quantitative high-throughput screening tests each substance at several concentrations.

The target in experiment [10] is ATP-dependent 6-phosphofructokinase (Trypanosoma brucei brucei) (UniProt O15648). The experiment is described as follows: qHTS Assay to Find Inhibitors of T. brucei phosphofructokinase: hit validation (AID 492961). A digest of the protocol: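 Reaction: 0.1 M triethanolamine pH 8.0, 5 mM MgCl2, F6P 0.5 mM, ATP 0.1 mM, PFK 1.25 nM, 45 min RT. Read-out: ADP-Glo luminescence. Analysis: concentration-response fits, classed by r2 and efficacy.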
Chain of ATP-dependent 6-phosphofructokinase (Trypanosoma brucei brucei) (O15648 whole entry, looked up): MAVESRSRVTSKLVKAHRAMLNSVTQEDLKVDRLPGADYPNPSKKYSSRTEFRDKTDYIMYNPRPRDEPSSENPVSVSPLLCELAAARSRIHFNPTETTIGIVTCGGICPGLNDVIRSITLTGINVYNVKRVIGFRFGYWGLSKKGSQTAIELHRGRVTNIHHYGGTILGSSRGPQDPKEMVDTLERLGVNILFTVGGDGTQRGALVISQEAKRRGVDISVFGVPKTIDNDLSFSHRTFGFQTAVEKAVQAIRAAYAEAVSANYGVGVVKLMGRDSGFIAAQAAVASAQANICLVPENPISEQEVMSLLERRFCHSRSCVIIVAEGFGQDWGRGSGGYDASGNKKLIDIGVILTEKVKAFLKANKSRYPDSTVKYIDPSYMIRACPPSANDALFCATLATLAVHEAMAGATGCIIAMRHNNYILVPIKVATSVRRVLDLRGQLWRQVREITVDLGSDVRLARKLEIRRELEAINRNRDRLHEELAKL

Experiment [11] concerns the target Ubiquitin carboxyl-terminal hydrolase 1 (Homo sapiens) (UniProt O94782). Nature of the experiment: Inhibitors of USP1/UAF1: Pilot qHTS (AID 504865).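 Also: rhodamine fluorescence freed from ubiquitin-rhodamine substrate followed over time; top concentration of the series differs between compounds; % is scaled to controls: 0 for no effect and ±100 for the full control effect; nearly all actives have a fitted effect of over 35% in size.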 A digest of the protocol:
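1nM USP1/UAF1 + cpd, 15 min RT; start w/ Ub-Rho 150nM final; kinetic FL 480/540 nm, 6 reads q60 s. Buffer 50mM HEPES pH 7.8, 0.5mM EDTA, 1mM TCEP, 0.01% Tween-20, 0.1 mg/ml BSA.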

Experiment [12] addresses Luciferin 4-monooxygenase (Photinus pyralis) (UniProt P08659). Nature of the experiment: Biochemical firefly luciferase enzyme assay for NPC (AID 624030).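 Also: purified P. pyralis luciferase at 10 nM with luciferin and ATP substrate; 0% = DMSO and -100% = full luciferase inhibition by PTC124 control; nearly all actives have a fitted effect of over 70% in size.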 A digest of the protocol: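 Counter-screen for direct inhibition of the luciferase enzyme by approved-drug library compounds, run at 10 nM enzyme in 50 mM Tris acetate (final). Luminescence was read within 5 min of enzyme-buffer addition and normalized to PTC124 versus DMSO (0%).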

Experiment [13] in a line: qHTS profiling for inhibitors of Plasmodium falciparum proliferation (AID 504749).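 Also: 0% = DMSO vehicle and full inhibition = artemisinin control; nearly all actives have a fitted effect of over 60% in size.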 Conditions: P. falciparum in erythrocytes, SYBR Green DNA, 72 h, at 12.8 µM (top of the series). A digest of the protocol: (§1)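 Quantitative HTS: compounds pinned into medium, infected erythrocytes added (0.3% parasitemia, 2.5% hematocrit), 72 h culture at 37 C under 5% CO2. Saponin/Triton lysis with SYBR Green I, overnight RT, then fluorescence read.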

Experiment [14] concerns AS120. Described as above. Conditions: P. falciparum in erythrocytes, SYBR Green DNA, 72 h; series mostly up to 28.7 µM. An outline of the steps: as §1
In experiment [15] the test system is CP238. The description is as above. Conditions: P. falciparum in erythrocytes, SYBR Green DNA, 72 h; series mostly up to 12.8 µM. An outline of the steps: as §1
For experiment [16], the system named is FAB9. The description is as above. Conditions: P. falciparum in erythrocytes, SYBR Green DNA, 72 h; series mostly up to 12.8 µM. An outline of the steps: as §1
Setting [17] is: measured here: cell count channel max response.
[18] abbreviates: measured here: lipid channel max response.

Molecules are shown by their SMILES. Inconclusive results are not listed. Activity calls are given as the source filed them. Unless noted, calls follow the shape of the dose curve; as a rule, active = well fitted curve in the direction sought with a large enough effect; inconclusive = small, poorly fitted or top-dose-only effect, or another doubt; inactive = no such curve, though single readings can be large; an effect the other way counts as inactive or inconclusive.

Chain of 3',5'-cyclic-AMP phosphodiesterase 4B (Homo sapiens) (Q07343 whole entry, looked up): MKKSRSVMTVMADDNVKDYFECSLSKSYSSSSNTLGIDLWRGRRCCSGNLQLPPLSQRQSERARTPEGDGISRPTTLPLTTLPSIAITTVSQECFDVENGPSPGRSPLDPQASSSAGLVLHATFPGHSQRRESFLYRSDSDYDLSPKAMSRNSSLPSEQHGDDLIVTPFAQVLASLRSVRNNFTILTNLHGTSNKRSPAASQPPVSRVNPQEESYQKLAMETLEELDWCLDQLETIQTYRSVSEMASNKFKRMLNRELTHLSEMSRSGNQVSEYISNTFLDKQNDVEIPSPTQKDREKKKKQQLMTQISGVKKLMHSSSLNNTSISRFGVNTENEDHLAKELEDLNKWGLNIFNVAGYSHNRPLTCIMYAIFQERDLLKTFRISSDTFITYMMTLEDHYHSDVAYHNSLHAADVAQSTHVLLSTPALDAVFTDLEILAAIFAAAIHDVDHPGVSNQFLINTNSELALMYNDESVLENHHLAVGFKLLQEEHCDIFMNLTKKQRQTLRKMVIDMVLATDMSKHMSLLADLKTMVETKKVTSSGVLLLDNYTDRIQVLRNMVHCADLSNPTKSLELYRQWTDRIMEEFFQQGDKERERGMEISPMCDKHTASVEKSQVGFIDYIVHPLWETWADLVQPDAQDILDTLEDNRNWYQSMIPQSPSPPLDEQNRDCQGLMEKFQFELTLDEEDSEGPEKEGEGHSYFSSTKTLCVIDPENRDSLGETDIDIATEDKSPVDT
Chain of Ubiquitin carboxyl-terminal hydrolase 1 (Homo sapiens) (O94782 whole entry, looked up): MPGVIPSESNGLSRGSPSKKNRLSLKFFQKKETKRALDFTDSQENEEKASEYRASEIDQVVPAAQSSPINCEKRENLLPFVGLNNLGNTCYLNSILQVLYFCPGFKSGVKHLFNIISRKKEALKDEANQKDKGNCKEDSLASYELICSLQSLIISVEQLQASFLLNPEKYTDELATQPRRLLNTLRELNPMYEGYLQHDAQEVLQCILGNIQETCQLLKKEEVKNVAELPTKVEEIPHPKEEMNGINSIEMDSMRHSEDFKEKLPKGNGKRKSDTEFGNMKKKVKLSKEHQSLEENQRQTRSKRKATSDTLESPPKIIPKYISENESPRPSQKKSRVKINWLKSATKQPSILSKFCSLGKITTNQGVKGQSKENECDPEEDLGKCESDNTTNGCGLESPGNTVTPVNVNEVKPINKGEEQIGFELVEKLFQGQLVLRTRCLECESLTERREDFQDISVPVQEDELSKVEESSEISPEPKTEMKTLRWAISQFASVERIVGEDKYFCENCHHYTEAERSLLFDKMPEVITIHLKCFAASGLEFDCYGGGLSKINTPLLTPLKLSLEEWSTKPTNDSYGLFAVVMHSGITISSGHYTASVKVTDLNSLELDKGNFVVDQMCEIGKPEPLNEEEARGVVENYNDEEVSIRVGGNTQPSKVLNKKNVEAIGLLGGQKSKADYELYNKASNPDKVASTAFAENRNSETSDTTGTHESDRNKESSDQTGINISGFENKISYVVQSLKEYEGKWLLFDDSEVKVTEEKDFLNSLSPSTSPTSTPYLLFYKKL
Chain of Luciferin 4-monooxygenase (Photinus pyralis) (P08659 whole entry, looked up): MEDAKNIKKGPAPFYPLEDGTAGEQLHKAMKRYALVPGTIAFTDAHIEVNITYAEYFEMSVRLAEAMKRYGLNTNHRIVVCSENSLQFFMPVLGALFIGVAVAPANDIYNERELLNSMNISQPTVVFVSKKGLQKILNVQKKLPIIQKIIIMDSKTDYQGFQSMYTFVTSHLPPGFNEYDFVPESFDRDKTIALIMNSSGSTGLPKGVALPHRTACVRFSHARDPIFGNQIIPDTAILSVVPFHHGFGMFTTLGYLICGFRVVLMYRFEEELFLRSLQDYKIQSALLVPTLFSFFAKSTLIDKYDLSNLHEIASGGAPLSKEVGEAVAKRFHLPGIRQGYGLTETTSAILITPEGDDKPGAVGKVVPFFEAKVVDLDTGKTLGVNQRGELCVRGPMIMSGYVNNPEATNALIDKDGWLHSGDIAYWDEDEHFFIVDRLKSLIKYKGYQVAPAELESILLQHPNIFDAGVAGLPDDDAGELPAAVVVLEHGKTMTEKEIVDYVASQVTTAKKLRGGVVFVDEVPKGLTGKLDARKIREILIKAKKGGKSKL

Regarding `CC(=O)Nc1c(I)c(C(=O)N[C@H]2[C@@H](O)[C@H](O)[C@H](CO)O[C@@H]2O)c(I)c(N(C)C(C)=O)c1I`, the figures for the activity change, negative = inhibition in experiment [1], in experiment [3] and in [9] were 9.89% [at 17.2 µM] (inactive), -0.843% [at 17.2 µM] (inactive) and -0.4% (inactive), respectively. For the same molecule, the Potency entry in experiment [2], in experiment [7], in experiment [8], in [11], in [14] and in experiment [15] was “inactive” each time. The Potency entry in experiment [16] is “inactive”. In addition, the activity, negative = inhibition is -3.76% [at 17.2 µM] (inactive) in experiment [4], 8.5% (inactive) in [13] (parasite line A) and 4.91% (inactive) in experiment [13] (parasite line B). The Potency in [5] and in experiment [6] was > 20.6 µM (inactive) in each case. The max response in experiment [9] (setting [17]) is -8.07%; in experiment [9] (setting [18]) it was -5.12%. Moreover, the result in experiment [10] and in [12] was inactive.

For the molecule `O=C(O)/C=C\c1ccc(Cn2ccnc2)cc1`, the results for the activity change, negative = inhibition in [1], in [3] and in [9] were -4.02% [at 17.2 µM] (inactive), -0.213% [at 17.2 µM] (inactive) and 0.716% (inactive), respectively. In addition, the Potency is 12.6 µM (active) in experiment [2], > 20.6 µM (inactive) in experiment [5] and > 20.6 µM (inactive) in experiment [6]. Moreover, the values for the activity, negative = inhibition in experiment [4], in experiment [13] (parasite line A) and in [13] (parasite line B) were 6.45% [at 17.2 µM] (inactive), 2.69% (inactive) and -5.94% (inactive), respectively. In addition, the Potency entry in experiment [7], in [8], in experiment [11], in experiment [14], in [15] and in [16] was “inactive” each time. For the same molecule, the max response was -6.14% in experiment [9] (setting [17]) and -3.7% in experiment [9] (setting [18]). In addition, the molecule was classed as inactive in experiment [10] and in [12].

The values are drawn from PubChem BioAssay (NCATS).
